Experiments:
Assay in all cases: DAPPL (digital affinity profiling via proximity ligation, sequencing); 10 mM Tris-HCl pH 7.5, 50 mM NaCl, 1 mM DTT, 4% glycerol, room temperature, 30 min; GST-TFs on glutathione beads, 16-mer random dsDNA library, 0.1% formaldehyde crosslink after washing; high values mean tight binding
Conditions in all cases: protein: recombinant; tags: N-terminal GST; dsDNA, one strand shown
ERF = target: T1, ERF (Homo sapiens, UniProt P50548 1-548)
T1 sequence: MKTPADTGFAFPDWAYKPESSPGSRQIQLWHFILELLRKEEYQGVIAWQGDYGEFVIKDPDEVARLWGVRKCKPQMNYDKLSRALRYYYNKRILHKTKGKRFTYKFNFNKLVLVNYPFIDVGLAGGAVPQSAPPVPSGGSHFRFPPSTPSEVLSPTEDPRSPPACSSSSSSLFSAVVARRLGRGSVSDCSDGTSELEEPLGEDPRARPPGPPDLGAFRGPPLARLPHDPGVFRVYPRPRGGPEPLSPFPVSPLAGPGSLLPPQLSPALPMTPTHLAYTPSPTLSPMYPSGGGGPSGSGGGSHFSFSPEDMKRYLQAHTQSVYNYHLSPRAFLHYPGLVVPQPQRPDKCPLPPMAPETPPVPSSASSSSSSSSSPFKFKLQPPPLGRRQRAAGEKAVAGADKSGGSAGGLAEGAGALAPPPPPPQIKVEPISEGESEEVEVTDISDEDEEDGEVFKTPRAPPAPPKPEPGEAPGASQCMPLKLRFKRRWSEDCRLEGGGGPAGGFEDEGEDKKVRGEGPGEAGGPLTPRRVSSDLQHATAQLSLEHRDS
Procedure, shortened: (§1)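 Each value of binding signal is a hexamer's read frequency for a factor divided by the same hexamer's frequency in the tag-only sample. Barcoded, bead-captured GST fusions of human transcription factors made in yeast were pooled with that sample and incubated with 200 nmole of a random double-stranded 16-mer DNA library in Tris/NaCl/DTT/glycerol buffer at room temperature for 30 min. Washing, 0.1% formaldehyde crosslinking, proximity ligation, PCR and Illumina NextSeq500 sequencing followed.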

ETS2 = target: T2, ETS2 (Homo sapiens, UniProt P15036 1-469)
T2 sequence: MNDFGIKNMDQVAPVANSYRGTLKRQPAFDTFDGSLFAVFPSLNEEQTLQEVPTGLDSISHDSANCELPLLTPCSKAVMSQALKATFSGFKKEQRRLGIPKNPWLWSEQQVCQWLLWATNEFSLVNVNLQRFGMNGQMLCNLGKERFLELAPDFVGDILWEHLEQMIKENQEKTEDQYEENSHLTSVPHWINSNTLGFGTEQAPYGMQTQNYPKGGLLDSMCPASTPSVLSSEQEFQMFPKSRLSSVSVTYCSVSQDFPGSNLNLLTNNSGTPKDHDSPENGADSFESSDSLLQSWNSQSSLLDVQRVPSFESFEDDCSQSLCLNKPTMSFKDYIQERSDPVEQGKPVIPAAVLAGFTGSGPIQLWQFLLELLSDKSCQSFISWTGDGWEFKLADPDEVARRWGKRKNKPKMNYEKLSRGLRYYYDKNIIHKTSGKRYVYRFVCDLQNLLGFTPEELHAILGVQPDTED
Procedure, shortened: as §1

SPDEF = target: T3, SPDEF (Homo sapiens, UniProt O95238 1-335)
T3 sequence: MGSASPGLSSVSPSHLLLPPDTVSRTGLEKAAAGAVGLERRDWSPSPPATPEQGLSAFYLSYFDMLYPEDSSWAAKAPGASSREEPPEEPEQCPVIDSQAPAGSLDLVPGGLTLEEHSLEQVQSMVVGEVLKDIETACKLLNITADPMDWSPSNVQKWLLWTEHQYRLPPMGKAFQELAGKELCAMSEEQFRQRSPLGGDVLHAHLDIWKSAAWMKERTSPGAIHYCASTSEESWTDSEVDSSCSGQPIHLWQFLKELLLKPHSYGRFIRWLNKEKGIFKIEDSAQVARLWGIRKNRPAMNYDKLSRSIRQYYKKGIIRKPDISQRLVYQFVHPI
Procedure, shortened: as §1

ELF5 = target: T4, ELF5 (Homo sapiens, UniProt Q9UKW6-2 1-255)
T4 sequence: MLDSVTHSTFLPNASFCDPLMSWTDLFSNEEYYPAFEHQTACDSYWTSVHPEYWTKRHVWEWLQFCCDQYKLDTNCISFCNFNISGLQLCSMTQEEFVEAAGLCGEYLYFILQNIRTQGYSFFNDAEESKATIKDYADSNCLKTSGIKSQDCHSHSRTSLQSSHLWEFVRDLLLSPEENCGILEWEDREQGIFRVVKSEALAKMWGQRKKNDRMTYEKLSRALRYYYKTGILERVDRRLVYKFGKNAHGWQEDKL
Procedure, shortened: as §1

ETV3 = target: T5, ETV3 (Homo sapiens, UniProt P41162-2 1-143)
T5 sequence: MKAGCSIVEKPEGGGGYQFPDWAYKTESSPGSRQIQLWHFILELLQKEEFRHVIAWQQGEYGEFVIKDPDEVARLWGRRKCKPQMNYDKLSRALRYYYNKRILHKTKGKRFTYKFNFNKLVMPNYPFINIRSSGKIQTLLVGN
Procedure, shortened: as §1

ETV6 = ETV6 (Homo sapiens, UniProt P41212 1-452)
Sequence of ETV6 (P41212 whole entry): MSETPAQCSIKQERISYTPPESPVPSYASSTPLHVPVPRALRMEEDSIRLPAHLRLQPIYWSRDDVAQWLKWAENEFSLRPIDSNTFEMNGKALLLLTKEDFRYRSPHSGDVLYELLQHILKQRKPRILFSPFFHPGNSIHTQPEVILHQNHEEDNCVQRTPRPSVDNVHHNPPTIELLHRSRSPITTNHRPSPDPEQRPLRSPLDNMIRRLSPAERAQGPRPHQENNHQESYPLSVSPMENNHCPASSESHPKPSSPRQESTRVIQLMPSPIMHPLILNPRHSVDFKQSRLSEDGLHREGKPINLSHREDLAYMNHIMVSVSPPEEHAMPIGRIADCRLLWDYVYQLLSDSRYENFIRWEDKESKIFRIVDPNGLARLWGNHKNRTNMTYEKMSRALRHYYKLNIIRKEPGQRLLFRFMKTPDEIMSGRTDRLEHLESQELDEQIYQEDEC
Procedure, shortened: as §1

ETV7 = target: T6, ETV7 (Homo sapiens, UniProt Q9Y603 1-341)
T6 sequence: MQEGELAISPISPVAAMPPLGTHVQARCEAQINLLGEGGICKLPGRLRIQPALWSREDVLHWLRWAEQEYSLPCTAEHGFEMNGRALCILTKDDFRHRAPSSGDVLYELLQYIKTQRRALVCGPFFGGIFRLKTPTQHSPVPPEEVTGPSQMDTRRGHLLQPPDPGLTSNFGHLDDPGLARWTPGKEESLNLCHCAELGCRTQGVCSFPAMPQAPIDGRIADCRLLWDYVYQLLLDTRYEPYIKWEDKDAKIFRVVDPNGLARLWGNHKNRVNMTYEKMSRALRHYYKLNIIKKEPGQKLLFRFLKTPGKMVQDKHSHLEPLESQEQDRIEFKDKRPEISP
Procedure, shortened: as §1

Sequence	binding signal (ERF)	binding signal (ETS2)	binding signal (SPDEF)	binding signal (ELF5)	binding signal (ETV3)	binding signal (ETV6)	binding signal (ETV7)
ATGTAG	1.14 fold enrichment (6-mer frequency, TF over GST control)	1.08 fold enrichment (6-mer frequency, TF over GST control)	1.09 fold enrichment (6-mer frequency, TF over GST control)	1.04 fold enrichment (6-mer frequency, TF over GST control)	1.08 fold enrichment (6-mer frequency, TF over GST control)	1.02 fold enrichment (6-mer frequency, TF over GST control)	
GGCCCT	1.02 fold enrichment (6-mer frequency, TF over GST control)				1.03 fold enrichment (6-mer frequency, TF over GST control)		1.03 fold enrichment (6-mer frequency, TF over GST control)
CGCCAA	1.07 fold enrichment (6-mer frequency, TF over GST control)	1.04 fold enrichment (6-mer frequency, TF over GST control)			1.04 fold enrichment (6-mer frequency, TF over GST control)	1.03 fold enrichment (6-mer frequency, TF over GST control)	1.01 fold enrichment (6-mer frequency, TF over GST control)
TTAGGT	1.19 fold enrichment (6-mer frequency, TF over GST control)	1.13 fold enrichment (6-mer frequency, TF over GST control)	1.09 fold enrichment (6-mer frequency, TF over GST control)	1.02 fold enrichment (6-mer frequency, TF over GST control)	1.06 fold enrichment (6-mer frequency, TF over GST control)	1.16 fold enrichment (6-mer frequency, TF over GST control)	1.09 fold enrichment (6-mer frequency, TF over GST control)
GGCTTA	1.09 fold enrichment (6-mer frequency, TF over GST control)	1.09 fold enrichment (6-mer frequency, TF over GST control)	1.09 fold enrichment (6-mer frequency, TF over GST control)		1.05 fold enrichment (6-mer frequency, TF over GST control)		
AGACTT	1.02 fold enrichment (6-mer frequency, TF over GST control)	1 fold enrichment (6-mer frequency, TF over GST control)		1.2 fold enrichment (6-mer frequency, TF over GST control)	1.09 fold enrichment (6-mer frequency, TF over GST control)	1.04 fold enrichment (6-mer frequency, TF over GST control)	1.02 fold enrichment (6-mer frequency, TF over GST control)
TGCTGT	1.08 fold enrichment (6-mer frequency, TF over GST control)	1.15 fold enrichment (6-mer frequency, TF over GST control)				1.03 fold enrichment (6-mer frequency, TF over GST control)	1.13 fold enrichment (6-mer frequency, TF over GST control)
AAACGA	1.17 fold enrichment (6-mer frequency, TF over GST control)	1.15 fold enrichment (6-mer frequency, TF over GST control)	1.03 fold enrichment (6-mer frequency, TF over GST control)	1.09 fold enrichment (6-mer frequency, TF over GST control)	1.07 fold enrichment (6-mer frequency, TF over GST control)	1.12 fold enrichment (6-mer frequency, TF over GST control)	1.05 fold enrichment (6-mer frequency, TF over GST control)
TAAGGT	1.06 fold enrichment (6-mer frequency, TF over GST control)	1.06 fold enrichment (6-mer frequency, TF over GST control)	1.15 fold enrichment (6-mer frequency, TF over GST control)	1.05 fold enrichment (6-mer frequency, TF over GST control)	1.11 fold enrichment (6-mer frequency, TF over GST control)	1.08 fold enrichment (6-mer frequency, TF over GST control)	1.04 fold enrichment (6-mer frequency, TF over GST control)
CAACAA	1.05 fold enrichment (6-mer frequency, TF over GST control)	1.08 fold enrichment (6-mer frequency, TF over GST control)		1.03 fold enrichment (6-mer frequency, TF over GST control)	1.08 fold enrichment (6-mer frequency, TF over GST control)	1.01 fold enrichment (6-mer frequency, TF over GST control)	1.02 fold enrichment (6-mer frequency, TF over GST control)
GTCTAA	1.12 fold enrichment (6-mer frequency, TF over GST control)	1.04 fold enrichment (6-mer frequency, TF over GST control)		1.03 fold enrichment (6-mer frequency, TF over GST control)			1.05 fold enrichment (6-mer frequency, TF over GST control)
ACTTAG	1.17 fold enrichment (6-mer frequency, TF over GST control)	1.14 fold enrichment (6-mer frequency, TF over GST control)	1.01 fold enrichment (6-mer frequency, TF over GST control)		1.09 fold enrichment (6-mer frequency, TF over GST control)	1.14 fold enrichment (6-mer frequency, TF over GST control)	1.03 fold enrichment (6-mer frequency, TF over GST control)
CGCTCG	1.2 fold enrichment (6-mer frequency, TF over GST control)	1.1 fold enrichment (6-mer frequency, TF over GST control)	1.1 fold enrichment (6-mer frequency, TF over GST control)	1.03 fold enrichment (6-mer frequency, TF over GST control)	1.08 fold enrichment (6-mer frequency, TF over GST control)	1.08 fold enrichment (6-mer frequency, TF over GST control)	
